A selection: hits, their analogues and other compounds. The true share with any hit is near 2.1%.
CASP6 VEID inh: human caspase-6 inhibitors, primary screen, biochemical, VEID-R110 fluorescence, single point, set 2 | actives 0.53% (n = 350,000) | purified caspase-6, Z-VEID-R110 cleavage fluorescence | inhibition, % at 12.5 µM;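 active means mean inhibition across replicates at least about 35%, with every replicate also reaching that limit, limit read from the data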;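 further: 0% = median of neutral control wells and 100% = no fluorescence left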
SIRT5 inh: SIRT5 desuccinylase inhibitors, primary screen, biochemical, fluorescence imaging, single point, set 5; Purified SirT5, succinyl-peptide AMC, trypsin-coupled fluorescence; actives 1.1% (n = 330,000); NAD-dependent protein deacylase sirtuin-5, mitochondrial (Homo sapiens), Q9NXA8; inhibition, % at 15 µM; in the data active means inhibition above about 15%
NSD2 HMT inh: NSD2 histone methyltransferase inhibitors, primary screen, biochemical, AlphaScreen, single concentration, set 2. actives 0.54% (n = 310,000). Histone-lysine N-methyltransferase NSD2 (Homo sapiens), O96028. NSD2 peptide methylation, 120 min. inhibition, % at 12.5 µM; in the data active means inhibition above about 50%
PfHsp90 yeast 2: growth inhibition of PfHsp90-expressing yeast, primary screen, antimalarial PfHsp90 inhibitor project, S. cerevisiae, BacTiter-Glo luminescence, single point, set 2; BacTiter-Glo ATP, 48 h; yeast lacking PDR1 and PDR3 efflux regulators; inhibition, % at 9.4 µM; actives 0.32% (n = 310,000); AID 504621, 2011;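 active means every replicate shows inhibition above about 80%, whatever the replicate mean, limit read from the data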;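 further: 0% = DMSO neutral controls and 100% = 20 µM radicicol positive controls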
ARNT TACC3 PPI: disruptors of ARNT/TACC3 protein interaction, primary screen, biochemical, AlphaScreen, single concentration. AlphaScreen His-ARNT PAS-B/GST-TACC3 binding, luminescence; TACC3 fragment carries E629A point mutation. inhibition, % at 9.99 µM. actives 0.66% (n = 390,000);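 active means mean inhibition of replicates at least 50% and at least half of replicates each reaching 50%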;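 further: 0% = complete ARNT plus TACC3 wells and 100% = ARNT alone without TACC3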
An asterisk follows results filed as active; . = no result shown; + = active, no number; ! = a repeat was not active.

SMILES	CASP6 VEID inh	SIRT5 inh	NSD2 HMT inh	PfHsp90 yeast 2	ARNT TACC3 PPI
C[C@@H]1CCCCO[C@@H](CN(C)Cc2ccc(Cl)c(Cl)c2)[C@@H](C)CN([C@H](C)CO)C(=O)c2cc(NC(=O)CCCCCC(=O)Nc3ccccc3N)ccc2O1	1	24*	.	.	.
CC(C)CC#Cc1ccc2c(c1)O[C@H](CN(C)C(=O)C1CCC1)[C@H](C)CN([C@@H](C)CO)S2(=O)=O	0	7	.	.	2
COc1ccc(CN(C)C[C@H]2Oc3c(NC(=O)Nc4ccc(F)cc4)cccc3C(=O)N([C@@H](C)CO)C[C@@H]2C)cc1	0	30*	.	.	18
O=C(O)C1CCC(Cn2c(SCc3cc(=O)n4cc(Br)ccc4n3)nc3ccsc3c2=O)CC1 (centres undefined)	5	17*	4	-6	5
CC(C)NC(=O)N(C)C[C@@H]1OCc2cnnn2CCCC(=O)N([C@@H](C)CO)C[C@H]1C	-1	26*!	.	.	-7
CNC(=O)C1CC(=O)N(c2ccc(OCC(=O)NCc3ccccc3)cc2)C1 (centres undefined)	-1	25*	3	-18	-2
COc1ccc(Cl)cc1C(=O)Nc1ccccc1N1CCCCC1	-2	-4	-5	8	-10
CC(C)NC(=O)Nc1ccc2c(c1)C(=O)N([C@@H](C)CO)C[C@H](C)[C@@H](CN(C)S(=O)(=O)c1ccccc1)OCCCC[C@@H](C)O2	1	0	.	.	2
Cc1ccc(C(=O)O)cc1NC(=S)NC(=O)c1ccc(COc2ccccc2)cc1	38*	3	45	-33	4
CO[C@@H]1CN(C)C(=O)c2ccc(NC(=O)Nc3c(C)noc3C)cc2OC[C@@H](C)N(C)C[C@H]1C	2	2	.	.	11
COc1cccc(NC(=S)NC(=O)/C=C/c2ccco2)c1	9	1	4	-5	9
C[C@@H]1CN([C@H](C)CO)C(=O)CCCn2nncc2CO[C@H]1CN(C)C(=O)Nc1cccc2ccccc12	10	76*	.	.	-5
C[C@H](CO)N1C[C@H](C)[C@@H](CN(C)Cc2ccc(C(F)(F)F)cc2)Oc2ccc(NC(=O)Cc3ccccc3)cc2CC1=O	-5	16*	.	.	9
C[C@@H]1CN([C@@H](C)CO)C(=O)c2c(c3ccccc3n2C)-c2ccccc2CO[C@H]1CN(C)Cc1ccc2c(c1)OCCN2C	0	3	.	.	.
CC(=O)N1N=C(c2cccc(NS(C)(=O)=O)c2)CC1c1cccs1 (centres undefined)	0	23*	.	1	-10
O=C1C=CC(n2cc(F)c(=O)[nH]c2=O)O1 (centres undefined)	36*	1	-1	.	.
COc1ccccc1C(=O)NNC(=S)NC(=O)c1cccs1	-2	2	-1	92*	13
OCCOCCn1c(C(CO)Nc2nc(-c3ccccc3Br)cs2)nc2ccccc21 (centres undefined)	4	23*	.	0	5
C[C@@H]1CCCCO[C@H](CN(C)Cc2ccccc2)[C@H](C)CN([C@H](C)CO)C(=O)c2cc(NC(=O)C3CCCCC3)ccc2O1	-3	5	.	.	8
O=C(N/N=C/c1ccccn1)c1sc2ccccc2c1Cl	0	0	1	-70	55*
C[C@@H](NC(=O)[C@H]1[C@H](CO)[C@H]2Cn3c(cccc3=O)[C@H]2N1CC1CCCCC1)c1ccccc1	2	-3	.	.	.
COc1ccc(NC(=O)c2cc([N+](=O)[O-])ccc2O)cc1	0	3	4	76*	3
COC1=CC(=Cc2c(N)n3nc(CC(=O)N4CCOCC4)sc3nc2=O)C=C(OC)C1=O	3	15	9	-23	-1
C[C@H]1CN([C@@H](C)CO)C(=O)c2cc(NC(=O)CCCCCC(=O)Nc3ccccc3N)ccc2O[C@@H]1CN(C)S(=O)(=O)c1ccc(F)cc1	0	.	.	.	.
COc1cccc(/C=N/NC(=S)Nc2cccc(S(=O)(=O)N(C)C)c2)c1	1	-2	2	8	13
SMILES	CASP6 VEID inh	SIRT5 inh	NSD2 HMT inh	PfHsp90 yeast 2	ARNT TACC3 PPI
CO[C@@H]1CN(C)C(=O)c2cc(NS(C)(=O)=O)ccc2OC[C@H](C)N(CCC(F)(F)F)C[C@H]1C	.	-6	.	.	-3
CC(CN1CCCCCC1)C(=O)NN (centres undefined)	-89	-3	-5	-6	16
CCN(CC)c1ccc(/C=C2\C(=O)N(c3nnc(C)c(=O)[nH]3)N=C2C)cc1	36*	3	5	19	60*
C[C@@H]1CN([C@H](C)CO)C(=O)c2c(c3ccccc3n2C)-c2ccccc2CO[C@H]1CN(C)Cc1cccc(O)c1	-2	6	.	.	.
O=S(=O)(O)c1ccc(Cl)c(Cl)c1	-18	-1	-2	.	0
O=C(C[C@H]1C[C@H]2c3cc(NC(=O)NC4CCCC4)ccc3O[C@H]2[C@@H](CO)O1)NCCN1CCCCC1	-2	-3	.	.	4
C[C@@H]1CN([C@@H](C)CO)C(=O)c2cc(NC(=O)Nc3ccc4c(c3)OCO4)ccc2O[C@@H]1CN(C)C(=O)Nc1ccc(C(F)(F)F)cc1	-2	16*	.	.	15
CC(C)NC(=S)N1CCCN(c2ncccc2[N+](=O)[O-])CC1	2	17*	8	-18	7
C[C@H](CO)N1C[C@H](C)[C@@H](CN(C)C(=O)Nc2ccccc2)OCc2cnnn2CCCC1=O	-3	-1	.	.	-11
CCCC(C)C(=O)Nc1nc(C)c(-c2csc(Nc3ccc(Cl)cc3)n2)s1 (centres undefined)	0	31*	.	-10	-8
C[C@H]1CN([C@@H](C)CO)S(=O)(=O)c2ccc(-c3ccc(C(=O)N(C)C)cc3)cc2O[C@H]1CN(C)C(=O)C1CCCCC1	-2	2	.	.	2
COc1ccc2c3c(n(C)c2c1)[C@@H](CO)N(C(=O)c1ccc(F)cc1)CC31CCN(CC2CCOCC2)CC1	1	-1	.	.	.
O=C(Nc1ccc(Cl)cc1Cl)c1cc2ccccc2o1	-4	-1	-2	-27	0
O=C(Nc1ccccc1)Nc1ncc([N+](=O)[O-])s1	7	8	14	27	2
Fc1ccc(NC(=S)NN=Cc2ccccc2Cl)cc1	-1	.	-5	11	-1
COc1ccc2c(c1)C(=O)C(=O)N2CCS(=O)(=O)c1ccccc1	5	-4	10	-2	-2
CCN(CC)CCSc1nnc(Nc2ccccc2)n1-c1ccccc1	-2	.	0	-58	.
COc1ccccc1-c1ccc2c(c1)[C@H]1[C@H](CCN1S(=O)(=O)c1ccccc1F)[C@H](CO)N2	0	0	.	.	31
Cc1cc(C)n2nc(-c3ccc(F)cc3)cc2n1	-2	-2	-1	.	.

Screening results as filed in PubChem.
